# Source: the supplement of paper PMC9135407
# “And” between values parts separate entries of the source, which are not always exact repeats. Identical values can stand only once. Counter-ions that a name gives are not always drawn. In all, about 5,800 compounds went through this assay and about 620 (11%) showed activity. Many of the other results were omitted from the sample, so actives are more common in it than they were. A number with no mark means an inactive call.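 Rule for the calls: active = score above a cut-off or among the top three wells of a plate; in these data no inactive exceeds 0.85.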
# Tested on: primary human hepatic stellate cells (donor 1)
# Test: scaled lipid accumulation score (0 = DMSO-like, 1 = nortriptyline-like); higher = stronger HSC inactivation (lipid re-accumulation), active = hit call of the paper
# Conditions: 48 h
# [1] = library stock concentration: 1 mM
# [2] = library stock concentration: 10 mM
# [3] = library stock concentration: 3.33 mM
# [4] = library stock concentration: 400 uM
# [5] = library stock concentration: 2 mM
smiles,measurement,setting,value
"CCCCCCCCCC(=O)OCC(CO)OC(=O)CCCCCCCCC (stereo not drawn) [1,2-Didecanoyl-glycerol (10:0)]",scaled lipid accumulation score,[1],≤ -0.021
"CCCCCCCCCC(=O)OCC(CO)OC(=O)CCCCCCCCC (stereo not drawn) [1,2-Didecanoyl-sn-glycerol]",scaled lipid accumulation score,[1],≤ 0
CCCCCC(O)C=CC1CC2CC(C1CC=CCCCC(=O)O)C2(C)C [15(R)-Pinane Thromboxane A2],scaled lipid accumulation score,[1],≤ 0
Cc1onc(-c2ccccc2)c1-c1ccc(S(N)(=O)=O)cc1,scaled lipid accumulation score,[2],≤ 0
Cc1onc(-c2ccccc2)c1-c1ccc(S(N)(=O)=O)cc1 [Valdecoxib],scaled lipid accumulation score,[3],≤ 0
same,scaled lipid accumulation score,[2],0.226 and 0.088
CCCCCCCCCCCCCCCC(=O)OC [Palmitic Acid methyl ester],scaled lipid accumulation score,[1],0.031
"O=P(O)(O)OC1C(O)C(OP(=O)(O)O)C(O)C(OP(=O)(O)O)C1O [D-myo-Inositol-1,3,5-triphosphate (sodium salt)]",scaled lipid accumulation score,[1],0.025
O=C(O)Cc1sc(-c2ccccc2)nc1-c1ccc(Cl)cc1 [Fentiazac],scaled lipid accumulation score,library stock concentration: 6.1 mM,0.006
CCCCC[C@H](O)/C=C/[C@H]1CCC(=O)[C@@H]1CCCCCCC(=O)O [11-deoxy Prostaglandin E1],scaled lipid accumulation score,[1],0.015
CC(C)=CCC[C@](C)(O)C1CC=C(C)CC1 (stereo partly drawn) [Bisabolol],scaled lipid accumulation score,[2],0.049
Cl.Cl.NC1(c2ccc(-c3nc4ccn5c(=O)[nH]nc5c4cc3-c3ccccc3)cc2)CCC1 [listing 1 of 2 here],scaled lipid accumulation score,[4],1.07 (active)
same,scaled lipid accumulation score,[5],1.23 (active)
Cl.Cl.NC1(c2ccc(-c3nc4ccn5c(=O)[nH]nc5c4cc3-c3ccccc3)cc2)CCC1 [listing 2 of 2 here],scaled lipid accumulation score,[3],1.35 (active)
same,scaled lipid accumulation score,[2],1.02 (active)
"O=C1C(=Cc2ccc(O)cc2)C2=Nc3ccccc3C2=C1C1=C2C(=Nc3ccccc32)C(=Cc2ccc(O)cc2)C1=O [Scytonemin, Lyngbya sp.]",scaled lipid accumulation score,[3],≤ 0
COc1ccc2cc(C(C)C(=O)O)ccc2c1 (stereo not drawn) [Naproxen(+)],scaled lipid accumulation score,library stock concentration: 8.7 mM,0.014
same,scaled lipid accumulation score,[2],≤ 0
CCCCCC(=O)CC[C@@H]1[C@@H](C/C=C\CCCC(=O)OC(C)C)[C@@H](O)C[C@H]1O,scaled lipid accumulation score,[1],≤ 0
Nc1nc2[nH]c(=O)[nH]c2c(=O)[nH]1 [8-hydroxy Guanine (hydrochloride)],scaled lipid accumulation score,[1],≤ 0
CCCCC1C(=O)CCC2C(CCCCCCC(=O)O)C(=O)CC12 (stereo not drawn) [Bicyclo Prostaglandin E1],scaled lipid accumulation score,[1],≤ 0
CCCCCCCCCCCC(=O)NC[C@]1(C)CCC[C@]2(C)c3ccc(C(C)C)cc3CCC12 (stereo partly drawn) [Lauric Acid Leelamide],scaled lipid accumulation score,[1],0.012
CC(C)c1ccc2c(c1)CC[C@H]1[C@](C)(CN)CCC[C@]21C.Cl [Leelamine (hydrochloride)],scaled lipid accumulation score,[1],0.297 (active)
CC(C)c1ccc2c(c1)CC[C@H]1[C@](C)(CN)CCC[C@]21C [Lylamine hydrochloride],scaled lipid accumulation score,[2],0.527
CN(C)C(=O)c1ccc(S(=O)(=O)c2ccc(NC(=O)C(C)(O)C(F)(F)F)c(Cl)c2)cc1 (stereo not drawn),scaled lipid accumulation score,[3],≤ -0.009
same,scaled lipid accumulation score,[2],≤ 0
"CCCC/C=C/C=C/C=C\CCCCCCCC(=O)O [9(Z),11(E),13(E)-Octadecatrienoic Acid]",scaled lipid accumulation score,[1],≤ 0
Cc1ccc(NC(=O)Nc2cc(C(F)(F)F)ccc2F)cc1Nc1ccc2c(c1)NC(=O)/C2=C\c1ccc[nH]1,scaled lipid accumulation score,library stock concentration: 80 uM,0.038
same,scaled lipid accumulation score,[4],0.353
O=C1Nc2ccc(-c3cccnc3)cc2/C1=C/c1ccc[nH]1 [JAK3 Inhibitor VI],scaled lipid accumulation score,[3],≤ 0
Cc1ccc(NC(=O)Nc2cc(C(F)(F)F)ccc2F)cc1Nc1ccc2c(c1)NC(=O)C2=Cc1ccc[nH]1,scaled lipid accumulation score,[5],1.14 (active)
same,scaled lipid accumulation score,[2],1.61 (active)
"CCCCc1c(-c2ccc(OC)cc2)[nH]c2nccnc12 [Aloisine, RP106]",scaled lipid accumulation score,[3],0.036
N#C/C(=C(/N)Sc1ccccc1N)c1cccc(C(O)c2ccncc2)c1 (stereo not drawn) [MEK Inhibitor I],scaled lipid accumulation score,[3],≤ 0
OCCN1CCN(CCCN2c3ccccc3Sc3ccc(Cl)cc32)CC1 [Perphenazine],scaled lipid accumulation score,[2],0.916 (active)
CN1CCN(CCCN2c3ccccc3Sc3ccc(Cl)cc32)CC1 [Prochlorperazine edisylate],scaled lipid accumulation score,library stock concentration: 3.5 mM,0.713
same,scaled lipid accumulation score,[2],0.523
NC(=O)N1c2ccccc2C=Cc2ccccc21 [Carbamazepine],scaled lipid accumulation score,,≤ 0
same,scaled lipid accumulation score,[3],0.025
same,scaled lipid accumulation score,[2],≤ 0 and 0.28
NC(=O)N1c2ccccc2C=Cc2ccccc21,scaled lipid accumulation score,[2],≤ 0
OCCN1CCN(CCCN2c3ccccc3Sc3ccc(Cl)cc32)CC1,scaled lipid accumulation score,[2],0.962 (active)
Cl.Cl.OCCN1CCN(CCCN2c3ccccc3C=Cc3ccccc32)CC1 [Opipramol dihydrochloride],scaled lipid accumulation score,[2],0.885 (active)
